Unmarked numbers belong to inactive results. Inconclusive results are not listed. Where a call stands in place of a potency, no number is given. Activity calls are given as the source filed them. Unless noted, the call rests on the fitted dose curve; in most records, active means well fitted curve in the direction sought with a large enough effect in the repeat runs; inconclusive means weak or mixed curves; inactive means no such curve, though single readings can be large; an effect the other way counts as inactive or inconclusive.
Assays:
[1] = qHTS assay to identify small molecule antagonists of the sonic hedgehog signaling (Shh) pathway (AID 1259369; calls by dose curve; further: nearly all actives have a fitted effect of over 45% in size; further: potency means the concentration at half of the fitted maximal effect)
Procedure, shortened: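 Read-out is luminescence from a firefly luciferase gene controlled by the Gli1 response element, in 3T3Gli1-Luc cells pre-incubated 4hr then exposed to compounds and conditioned medium for 24hr.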

[2] = target: Estrogen receptor beta (Homo sapiens) (UniProt Q92731); assay: qHTS assay to identify small molecule agonists of the estrogen receptor beta (ER-beta) signaling pathway (AID 1259377; active means well fitted activation curve with a large enough effect in the signal ratio in the repeat runs, not every such curve was filed as active; the % refers to the signal ratio)
Procedure, shortened: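 Ratiometric beta-lactamase FRET read-out came after 2 h substrate loading at room temperature. It followed 16 h compound treatment at 37C of GripTite HEK293T cells carrying a UAS-bla reporter, plated in 2% charcoal-stripped FBS medium.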

[3] = target: Estrogen receptor beta (Homo sapiens) (UniProt Q92731); assay: qHTS assay to identify small molecule antagonists of the estrogen receptor beta (ER-beta) signaling pathway (AID 1259378; active means well fitted inhibition curve with a large enough effect in the signal ratio in the repeat runs, not every such curve was filed as active; the % refers to the signal ratio)
Procedure, shortened: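 ER-beta-UAS-bla HEK293T (GripTite) cells in 2% charcoal-stripped FBS medium were preincubated 6 hr at 37C, dosed with compound, then stimulated with 1 nM E2 (final) for 16 hr; beta-lactamase reporter read by B/G FRET fluorescence after 2 hr substrate loading.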

[4] = qHTS assay to identify small molecule agonists of the androgen receptor (AR) signaling pathway in the presence of an antagonist - cell viability counter screen (AID 1259379); further: nearly all actives have a fitted effect of over 25% in size; further: potency means the concentration at half of the fitted maximal effect;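 on activity change, negative = cytotoxicity: MDA-kb2 human breast cancer cells carrying an MMTV luciferase reporter; series mostly up to about 92 µM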
Procedure, shortened: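 Each compound was tested at 15 concentrations on MDA-kb2 cells in the presence of 3.0uM nilutamide. Viability was measured by CellTiter-Fluor fluorescence after a 16 hr incubation at 37C in a CO2-free atmosphere.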

[5] = qHTS assay to identify small molecule agonists of the estrogen receptor beta (ER-beta) signaling pathway - cell viability counter screen (AID 1259380); further: nearly all actives have a fitted effect of over 30% in size; further: potency means the concentration at half of the fitted maximal effect
Procedure, shortened: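 Compounds dissolved in DMSO were pin-transferred onto ER-beta-UAS-bla HEK293T cells that had settled 6 hr, and exposure ran 16 hr at 37C. Following the reporter read, CellTiter-Glo luminescence after 30 min at room temperature indicated cytotoxicity.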

[6] = qHTS assay to identify small molecule agonists or antagonists of the thyroid stimulating hormone receptor (TSHR) signaling pathway - wild type cell line counter screen (AID 1259384; calls by dose curve)
Procedure, shortened: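 Wild-type HEK293 cells were plated 18 h at 37 C/5% CO2, pin-dosed with compound plus Ro20-1724 medium, held 30 min at room temperature, then given cAMP-d2 and anti-cAMP-cryptate; fluorescence was read after 1 h. Fifteen concentrations, triplicate.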

[7] = target: Thyrotropin receptor (Homo sapiens) (UniProt P16473); assay: qHTS assay to identify small molecule antagonists of the thyroid stimulating hormone receptor (TSHR) signaling pathway (AID 1259385; calls by dose curve; further: nearly all actives have a fitted effect of over 20% in size)
Procedure, shortened: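 TSHR-HEK293 cells were plated and held 18 h at 37C/5% CO2, then given compound plus Ro20-1724 and stimulated with TSH at 1.5 ng/mL final. After 30 min at room temperature, cAMP was detected with cAMP-d2/anti-cAMP-cryptate (1 h) by fluorescence.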

[8] = target: Progesterone receptor (Homo sapiens) (UniProt P06401); assay: qHTS assay to identify small molecule agonists of the progesterone receptor (PR) signaling pathway (AID 1346784; calls by dose curve; further: nearly all actives have a fitted effect of over 30% in size)
Procedure, shortened: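 Agonist qHTS: compounds pinned onto 3,000 PR-UAS-bla HEK 293T cells per well in charcoal-stripped serum medium, 16hr at 37C, then beta-lactamase activity measured by LiveBLAzer FRET fluorescence after 2 hours at room temperature.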

[9] = target: Progesterone receptor (Homo sapiens) (UniProt P06401); assay: qHTS assay to identify small molecule antagonists of the progesterone receptor (PR) signaling pathway (AID 1346795; active means well fitted inhibition curve with a large enough effect in the signal ratio in the repeat runs, not every such curve was filed as active; the % refers to the signal ratio)
Procedure, shortened: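 Antagonist mode with agonist R5020 at 1 nM final and 16 hr incubation at 37C. Reporter was beta-lactamase driven by UAS in HEK293T (PR-UAS-bla), 2% charcoal-stripped serum; signal from LiveBLAzer FRET substrate, 2 hr at room temperature.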

[10] = qHTS assay to identify small molecule agonists of the progesterone receptor (PR) signaling pathway - cell viability counter screen (AID 1346799; calls by dose curve; further: nearly all actives have a fitted effect of over 45% in size; further: potency means the concentration at half of the fitted maximal effect)
Procedure, shortened: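 Cytotoxicity measured by CellTiter-Glo luminescence (30 min, RT) in the same wells as the PR beta-lactamase agonist read. Those HEK293T cells had 16 h compound treatment at 37 C in 2% charcoal-stripped FBS medium.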

[11] = qHTS assay to identify small molecule antagonists of the TGF-beta/Smad signaling pathway - cell viability counter screen (AID 1346824); further: nearly all actives have a fitted effect of over 50% in size
Procedure, shortened: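 SBE-bla HEK 293T cells were plated overnight at 37 C, then given compounds in DMSO plus TGF-beta1 (added as 0.25 ng/mL solution) for 5 hr. After the bla read, CellTiter-Glo was added to the same wells and luminescence read after 30 min at room temperature.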

[12] = qHTS assay to identify small molecule agonists of the TGF-beta/Smad signaling pathway - cell viability counter screen (AID 1346829); further: top concentration of the series differs between compounds; nearly all actives have a fitted effect of over 45% in size
Procedure, shortened: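 CellTiter-Glo luminescence readout; SBE-bla HEK 293T cells, overnight plating, compound 5 hr at 37 C/5% CO2, then bla substrate 2 hr RT, then CellTiter-Glo 30 min RT.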

[13] = qHTS assay to identify small molecule agonists of the TGF-beta/Smad signaling pathway (AID 1346859; active means well fitted activation curve with a large enough effect in the signal ratio in the repeat runs, not every such curve was filed as active; the % refers to the signal ratio; further: series mostly up to about 77 µM)
Procedure, shortened: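 Fluorescence (ex 405 nm; em 460 and 530 nm) was read 2 h after LiveBLAzer FRET substrate at RT. The preceding compound treatment of overnight-plated SBE-bla HEK293T cells lasted 5 h at 37 C.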

[14] = target: Thyrotropin-releasing hormone receptor (Homo sapiens) (UniProt P34981); assay: qHTS assay to identify small molecule antagonists of the thyrotropin-releasing hormone receptor (TRHR) signaling pathway (AID 1346877; active means well fitted inhibition curve with a large enough effect in the repeat runs, not every such curve was filed as active; further: series mostly up to about 51 µM)
Procedure, shortened: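 Calcium signal in dye-loaded TRHR/HEK293 cells; compounds added 5 min before TRH (1 nM final); fluorescence monitored 3 min at 1 s steps.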

[15] = target: Thyrotropin-releasing hormone receptor (Homo sapiens) (UniProt P34981); assay: qHTS assay to identify small molecule agonists of the thyrotropin-releasing hormone receptor (TRHR) signaling pathway (AID 1346891; calls by dose curve; further: potency means the concentration at half of the fitted maximal effect; on activation: series mostly up to about 58 µM)
Procedure, shortened: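 Agonist-mode intracellular calcium readout: kinetic fluorescence over 3 min at 1 s intervals after compound addition to TRHR-HEK293 cells (18 h seeded, 2 h dye-loaded at 37 C). Fifteen concentrations, triplicates.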

[16] = qHTS assay to identify small molecule antagonists of the estrogen receptor beta (ER-beta) signaling pathway - cell viability counter screen (AID 1259382); further: series mostly up to about 92 µM; nearly all actives have a fitted effect of over 55% in size
Procedure, shortened: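 CellTiter-Glo ATP luminescence measured after the LiveBLAzer read in the same wells; ER-beta-UAS-bla HEK293T cells, 16 hr compound treatment with 1nM 17-beta-estradiol agonist at 37C, 5% CO2.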

[17] = target: Estrogen receptor (Homo sapiens) (UniProt P03372); assay: qHTS assay to identify small molecule agonists of the estrogen receptor alpha (ER-alpha) signaling pathway in the presence of an antagonist (AID 1259383; calls by dose curve; further: top concentration of the series differs between compounds; nearly all actives have a fitted effect of over 15% in size)
Procedure, shortened: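 Luminescent ERE-luciferase reporter, VM7Luc4E2 cells (endogenous ER-alpha); 10.0nM ICI-182,780 final; 15-point compound titration; 22hr at 37C; ONE-Glo, 30min RT.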

[18] = qHTS assay to identify small molecule agonists of the estrogen receptor alpha (ER-alpha) signaling pathway in the presence of an antagonist - cell viability counter screen (AID 1259386);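 further: series mostly up to about 92 µM; cells exposed to compounds for 22 h at 37 °C before the viability read; nearly all actives have a fitted effect of over 30% in size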
Procedure, shortened: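 Using estrogen-depleted VM7Luc4E2 cells, the 15-concentration compound series was applied together with 10.0nM ICI-182,780 and incubated 22hr at 37C/5% CO2. Cell viability was then scored by CellTiter-Fluor.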

[19] = qHTS assay to identify small molecule antagonists of the progesterone receptor (PR) signaling pathway - cell viability counter screen (AID 1346798); further: series mostly up to about 92 µM; nearly all actives have a fitted effect of over 50% in size
Procedure, shortened: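 Cytotoxicity read as CellTiter-Glo luminescence (30 min, room temperature) in the same wells as the beta-lactamase readout. HEK293T PR-UAS-bla cells in charcoal-stripped 2% FBS received compound and R5020, then 16 h at 37C, 5% CO2.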

Chain of Progesterone receptor (Homo sapiens) (P06401 whole entry, looked up): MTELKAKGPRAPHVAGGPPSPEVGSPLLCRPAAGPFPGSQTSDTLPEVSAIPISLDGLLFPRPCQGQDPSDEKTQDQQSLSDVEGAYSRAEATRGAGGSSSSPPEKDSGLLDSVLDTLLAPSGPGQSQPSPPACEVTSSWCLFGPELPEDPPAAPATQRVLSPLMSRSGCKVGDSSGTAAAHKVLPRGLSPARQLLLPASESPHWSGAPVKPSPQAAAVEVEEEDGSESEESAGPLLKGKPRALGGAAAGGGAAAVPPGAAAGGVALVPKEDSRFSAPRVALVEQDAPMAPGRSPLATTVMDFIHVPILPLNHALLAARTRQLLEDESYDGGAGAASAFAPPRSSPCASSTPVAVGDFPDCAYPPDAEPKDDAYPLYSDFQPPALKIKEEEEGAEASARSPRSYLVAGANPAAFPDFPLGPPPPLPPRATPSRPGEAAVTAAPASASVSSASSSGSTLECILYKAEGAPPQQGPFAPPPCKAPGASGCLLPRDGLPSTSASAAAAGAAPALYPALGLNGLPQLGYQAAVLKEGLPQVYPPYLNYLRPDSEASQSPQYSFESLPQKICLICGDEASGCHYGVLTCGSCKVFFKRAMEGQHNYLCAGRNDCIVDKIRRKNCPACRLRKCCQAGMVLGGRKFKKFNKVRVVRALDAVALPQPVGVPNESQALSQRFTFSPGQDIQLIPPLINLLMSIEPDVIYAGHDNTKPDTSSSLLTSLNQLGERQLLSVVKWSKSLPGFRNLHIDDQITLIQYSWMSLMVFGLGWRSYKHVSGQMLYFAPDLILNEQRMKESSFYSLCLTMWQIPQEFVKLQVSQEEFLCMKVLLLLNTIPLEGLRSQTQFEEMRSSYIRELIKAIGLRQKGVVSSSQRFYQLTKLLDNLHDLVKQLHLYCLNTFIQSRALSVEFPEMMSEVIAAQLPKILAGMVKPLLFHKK
Chain of Thyrotropin receptor (Homo sapiens) (P16473 whole entry, looked up): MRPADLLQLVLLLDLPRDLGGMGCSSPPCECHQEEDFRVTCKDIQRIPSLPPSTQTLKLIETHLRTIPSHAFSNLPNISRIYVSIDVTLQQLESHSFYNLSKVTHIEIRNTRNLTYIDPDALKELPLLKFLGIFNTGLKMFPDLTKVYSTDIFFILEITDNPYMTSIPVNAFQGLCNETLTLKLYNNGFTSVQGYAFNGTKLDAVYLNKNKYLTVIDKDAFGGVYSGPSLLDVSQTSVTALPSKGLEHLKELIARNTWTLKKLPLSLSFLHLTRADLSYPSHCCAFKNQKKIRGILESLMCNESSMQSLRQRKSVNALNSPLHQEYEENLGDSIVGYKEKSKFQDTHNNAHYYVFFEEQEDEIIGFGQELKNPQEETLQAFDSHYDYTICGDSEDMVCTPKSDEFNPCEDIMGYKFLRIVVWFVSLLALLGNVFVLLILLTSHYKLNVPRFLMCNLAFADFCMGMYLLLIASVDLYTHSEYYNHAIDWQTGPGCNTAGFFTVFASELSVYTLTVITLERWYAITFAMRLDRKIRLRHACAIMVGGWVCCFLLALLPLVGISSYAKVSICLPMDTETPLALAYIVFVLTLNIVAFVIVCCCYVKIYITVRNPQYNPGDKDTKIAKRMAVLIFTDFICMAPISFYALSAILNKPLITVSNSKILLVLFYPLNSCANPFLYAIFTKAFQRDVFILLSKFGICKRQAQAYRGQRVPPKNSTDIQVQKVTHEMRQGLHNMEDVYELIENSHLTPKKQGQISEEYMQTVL
Chain of Estrogen receptor beta (Homo sapiens) (Q92731 whole entry, looked up): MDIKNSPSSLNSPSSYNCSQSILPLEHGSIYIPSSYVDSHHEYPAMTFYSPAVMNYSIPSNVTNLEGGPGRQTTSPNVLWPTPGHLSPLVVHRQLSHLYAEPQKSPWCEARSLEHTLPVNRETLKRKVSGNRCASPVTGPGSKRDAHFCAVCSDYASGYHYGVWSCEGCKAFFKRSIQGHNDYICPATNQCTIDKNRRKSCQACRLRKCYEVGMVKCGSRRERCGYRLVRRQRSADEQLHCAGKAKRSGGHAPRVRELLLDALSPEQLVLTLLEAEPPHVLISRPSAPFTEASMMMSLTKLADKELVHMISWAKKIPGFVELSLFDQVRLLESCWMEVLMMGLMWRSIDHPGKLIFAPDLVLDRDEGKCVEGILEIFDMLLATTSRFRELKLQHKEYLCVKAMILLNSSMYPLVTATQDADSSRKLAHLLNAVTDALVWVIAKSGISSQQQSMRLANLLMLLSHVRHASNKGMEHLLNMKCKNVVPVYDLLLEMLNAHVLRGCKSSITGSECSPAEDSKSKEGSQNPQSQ
Chain of Thyrotropin-releasing hormone receptor (Homo sapiens) (P34981 whole entry, looked up): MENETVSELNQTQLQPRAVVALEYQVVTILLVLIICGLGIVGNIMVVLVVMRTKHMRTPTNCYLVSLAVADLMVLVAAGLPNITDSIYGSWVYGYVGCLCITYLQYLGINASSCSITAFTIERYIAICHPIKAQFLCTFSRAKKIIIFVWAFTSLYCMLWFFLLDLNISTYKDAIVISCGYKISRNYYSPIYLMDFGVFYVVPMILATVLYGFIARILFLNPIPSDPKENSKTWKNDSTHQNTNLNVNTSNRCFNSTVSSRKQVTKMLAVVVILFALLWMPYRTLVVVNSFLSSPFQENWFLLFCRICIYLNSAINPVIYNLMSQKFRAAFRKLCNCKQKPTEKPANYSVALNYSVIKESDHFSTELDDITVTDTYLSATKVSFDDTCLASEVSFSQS
Chain of Estrogen receptor (Homo sapiens) (P03372 whole entry, looked up): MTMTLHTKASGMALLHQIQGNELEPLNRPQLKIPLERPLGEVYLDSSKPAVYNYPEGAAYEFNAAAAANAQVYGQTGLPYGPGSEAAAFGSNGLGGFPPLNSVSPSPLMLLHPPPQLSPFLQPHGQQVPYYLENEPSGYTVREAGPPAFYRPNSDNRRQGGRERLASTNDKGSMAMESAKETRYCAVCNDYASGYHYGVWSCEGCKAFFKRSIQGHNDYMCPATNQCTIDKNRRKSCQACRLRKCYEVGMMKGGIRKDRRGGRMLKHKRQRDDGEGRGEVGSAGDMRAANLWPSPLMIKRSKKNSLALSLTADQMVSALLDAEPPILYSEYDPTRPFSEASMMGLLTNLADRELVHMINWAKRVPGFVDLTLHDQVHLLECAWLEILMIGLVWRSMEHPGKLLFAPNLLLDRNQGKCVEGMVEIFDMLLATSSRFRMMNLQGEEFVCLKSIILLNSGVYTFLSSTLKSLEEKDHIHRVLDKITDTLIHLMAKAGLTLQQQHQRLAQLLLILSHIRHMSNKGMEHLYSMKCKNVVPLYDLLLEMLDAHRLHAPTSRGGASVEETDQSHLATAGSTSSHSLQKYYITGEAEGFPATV

## O=C=NC1CCC(CC2CCC(N=C=O)CC2)CC1 (centres undefined)
[1]
  Potency: 43.3 µM (active)
[2]
  Potency: inactive
[3]
  Potency: inactive
[4]
  Potency: 30.6 µM (active)
[5]
  Potency: 68.6 µM (active)
[6]
  Potency: inactive
[7]
  Potency: inactive
[8]
  outcome: inactive
[9]
  Potency: inactive
[10]
  Potency: 8.63 µM (active)
[11]
  Potency: inactive
[12]
  Potency: inactive
[13]
  outcome: inactive
[14]
  outcome: inactive
[15]
  Potency: inactive

## SC1CCCC1
[1]
  Potency: inactive
[2]
  Potency: inactive
[3]
  Potency: inactive
[4]
  Potency: inactive
[5]
  Potency: inactive
[16]
  Potency: inactive
[17]
  Potency: inactive
[7]
  Potency: inactive
[18]
  Potency: inactive
[8]
  outcome: inactive
[9]
  Potency: inactive
[19]
  Potency: inactive
[10]
  Potency: inactive
[11]
  Potency: inactive
[12]
  Potency: inactive
[13]
  outcome: inactive

## CCCCCCCCCCCCCCCCCBr
[1]
  activity change, negative = inhibition: -0.552% [at 19 µM]
[2]
  activation: -3.04% [at 19 µM]
[3]
  activity, negative = inhibition: 11.4% [at 19 µM]
[4]
  activity change, negative = cytotoxicity: 4.41% [at 19 µM]
[5]
  activity change, negative = cytotoxicity: -0.948% [at 19 µM]
[16]
  activity change, negative = cytotoxicity: -6.31% [at 19 µM]
[18]
  activity change, negative = cytotoxicity: 0.889% [at 19 µM]
[8]
  activation: -0.0997% [at 19 µM]
[9]
  activity change, negative = inhibition: 0.192% [at 18.9 µM]
[10]
  activity change, negative = cytotoxicity: 10.6% [at 19 µM]
[11]
  viability change, negative = cytotoxic: 1.56% [at 15.8 µM]
[12]
  activity change, negative = cytotoxicity: 0.567% [at 15.8 µM]
[13]
  activation: 2.19% [at 15.8 µM]
[14]
  activity, negative = inhibition: -2.78% [at 10.5 µM]
[15]
  activation: -0.232% [at 11.8 µM]

## CC(=O)NCCCS(=O)(=O)O
[1]
  Potency: inactive
[2]
  Potency: inactive
[3]
  Potency: inactive
[4]
  Potency: inactive
[5]
  Potency: inactive
[16]
  Potency: inactive
[17]
  Potency: inactive
[6]
  Potency: inactive
[7]
  Potency: inactive
[18]
  Potency: inactive
[8]
  outcome: inactive
[19]
  Potency: inactive
[10]
  Potency: inactive
[11]
  Potency: inactive
[12]
  Potency: inactive
[13]
  outcome: inactive
[14]
  outcome: inactive
[15]
  Potency: 11.9 µM (active)

— PubChem BioAssay (Tox21)
